# Cruzain noTriton = inhibitors of Trypanosoma cruzi cruzain without detergent; P25779; Potency, µM, for the others: max response, negative = inhibition, actives largely listed as inhibitors; purified cruzain, Z-FR-AMC fluorescence, no detergent; 200,000 tested, 2.3% active;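 also: plate controls were enzyme without inhibitor for no effect and buffer without enzyme for full effect; nearly all actives have a fitted effect of over 40% in size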
# Target sequence (P25779 123-467 limits assumed): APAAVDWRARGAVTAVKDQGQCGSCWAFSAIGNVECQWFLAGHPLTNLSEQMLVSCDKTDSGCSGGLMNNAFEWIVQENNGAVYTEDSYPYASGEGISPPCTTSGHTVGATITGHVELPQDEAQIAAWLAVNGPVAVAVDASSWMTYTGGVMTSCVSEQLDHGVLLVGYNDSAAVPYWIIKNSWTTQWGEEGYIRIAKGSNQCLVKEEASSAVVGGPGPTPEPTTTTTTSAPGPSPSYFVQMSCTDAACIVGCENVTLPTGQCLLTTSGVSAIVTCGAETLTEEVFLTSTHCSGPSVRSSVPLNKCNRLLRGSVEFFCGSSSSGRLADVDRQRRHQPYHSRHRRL
#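 Purified cruzain at 1.5 nM, pre-incubated 15 min with compound at room temperature in 100 mM sodium acetate pH 5.5, 5 mM DTT, 0.00005% Triton X-100. Reaction started with 2 uM Z-FR-AMC; AMC fluorescence increase over 60 s gives rate.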
# Cruzain Triton = inhibitors of Trypanosoma cruzi cruzain with detergent; AID 1478; 200,000 tested, 0.43% active; P25779; purified cruzain, Z-FR-AMC fluorescence, 0.01% Triton; Potency, µM, without a hit: max response, negative = inhibition, hits mostly inhibitors;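 also: plate controls were neutral wells for no effect and buffer without enzyme for full effect; nearly all actives have a fitted effect of over 40% in size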
#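 Steps: dispense cruzain (1.5 nM final) in acetate buffer pH 5.5 with DTT and 0.01% Triton X-100; pin-transfer compounds; incubate 15 min RT; add Z-FR-AMC (2 uM final); read fluorescence every 30 s, using the 60 s intensity change.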
# The depositor's hits bear a star; ? = inconclusive. The list is not random: actives were taken first. Their share in the collection is about 2.4%. Calls follow the shape of the dose curve; as a rule, active = well fitted curve in the direction sought with a large enough effect; inconclusive = small, poorly fitted or top-dose-only effect, or another doubt; inactive = no such curve, though single readings can be large; an effect the other way counts as inactive or inconclusive. Potency is read from the fitted curve at half-maximal effect.
SMILES,Cruzain noTriton,Cruzain Triton
CN(c1ccccc1)S(=O)(=O)c1ccc(Cl)c(C(=O)Nc2ccc(-c3nc4ccccc4[nH]3)cc2)c1,12.6µM*,-3.6%
COc1ccc(NS(=O)(=O)c2cc([N+](=O)[O-])ccc2N/N=C\c2c(C)[nH]c3ccccc23)cc1,?,2.1%
CCCCn1c(CCNC(=O)c2ccc(F)cc2)nc2ccccc21,9.2%,7.08µM*
Cc1ccc(-c2csc(C3C(N)=NC(S)=C(C#N)C34CCCCC4)n2)cc1 (configuration not stated),15.8µM*,-9.3%
Cc1cc(F)ccc1S(=O)(=O)Nc1ccccc1C(=O)Nc1ccccc1-c1nc2ccccc2[nH]1,-27.6%,-0.8%
Cc1ccccc1NS(=O)(=O)c1cc(C(=O)NCCC2=CCCCC2)ccc1Cl,-0.7%,-1.7%
CC1(C)CC2CC(C)(CN2S(=O)(=O)c2ccc(C(=O)Nc3ccc(S(=O)(=O)N4CCOCC4)cc3)cc2)C1 (configuration not stated),-1.8%,-5.4%
Cc1ccc(N/N=C(\Cc2nc3ccccc3[nH]2)c2ccccc2)cc1,25.1µM*,-3.0%
Cc1ccc(-c2c(CN3CCN(c4cccc(C(F)(F)F)c4)CC3)csc2C)cc1,-5.9%,-6.9%
O=c1cnc2cnc(Oc3ccccc3)nc2n1Cc1ccc(F)cc1,23.0%,4.4%
O=C(O)c1ccc(-c2ccccc2C(F)(F)F)s1,-7.7%,3.8%
O=C(Nc1cccc(Cl)c1N1CCCC1)c1cccc(-c2cc3ccccc3oc2=O)c1,10µM*,-0.3%
CCN1CCN(C(=O)c2ccc3c(c2)N(Cc2cccc(Cl)c2)C(=O)c2ccccc2S3=O)CC1 (configuration not stated),-0.5%,-0.5%
O=C(N/N=C/C=C/c1ccco1)c1cccnc1,-2.6%,-9.7%
COc1ccc(CCNc2ncnc3c2nnn3C)cc1OC,-4.8%,-0.3%
CCC1Oc2ccc(C)cc2N(CC(=O)N2CCN(c3ccccc3OC)CC2)C1=O (configuration not stated),-4.2%,1.2%
CCn1nnc(NC(=O)c2cccc(-c3cc4ccccc4oc3=O)c2)n1,0.5%,-2.2%
Cc1ccc(C(=O)NCC(c2ccc3c(c2)OCO3)N2CCOCC2)cc1 (configuration not stated),-12.3%,-1.8%
CCCOc1ccc(/C=c2\sc3nc(-c4ccco4)nn3c2=O)cc1OCC,8.0%,-0.4%
CN(C)S(=O)(=O)N1CCC(n2c(C(F)(F)F)nc3cccnc32)CC1,6.1%,1.6%
Cc1ccc(-c2nc(-c3nccc4ccccc34)oc2-c2ccccc2)cc1,-3.7%,-0.3%
Cc1ccc(NC(=O)CN(C)S(=O)(=O)c2ccc3c(c2)n(C)c(=O)c(=O)n3C)cc1C,3.1%,-0.1%
Cc1ccccc1CSc1ncc(Cl)c(C(=O)Nc2nc3ccc(F)cc3s2)n1,-6.4%,0.4%
O=C(Nc1ccc2nc(-c3cccs3)[nH]c2c1)c1ccco1,20µM*,-22.0%
CCOC(=O)CCc1c(C)nc2cc(-c3cc(OC)cc(OC)c3)[nH]n2c1=O,-1.7%,-2.8%
SMILES,Cruzain noTriton,Cruzain Triton
c1ccc(N/N=C(\Cc2nc3ccccc3[nH]2)c2ccccc2)cc1,-27.5%,-16.0%
O=C(CNC(=O)c1ccco1)OCN1C(=O)c2ccccc2C1=O,?,20µM*
O=C(COc1ccc(/C=N/NC(=O)c2ccccc2)cc1)Nc1ccc([N+](=O)[O-])cc1,12.6µM*,2.3%
COCC(C)Nc1ncnc2c1cnn2-c1cccc(Cl)c1 (configuration not stated),-8.3%,-0.3%
COc1cccc(-c2nn(-c3ccccc3)cc2C(=O)O)c1,-0.7%,4.1%
O=C(O)C1NCCc2ccccc21 (configuration not stated),10.5%,4.0%
C[C@@]1(C(NC(=O)c2ccccc2)c2ccc(-c3ccccc3)cc2)C[C@H]1C1CCCCC1 (some centres not stated),10µM*,-2.9%
CCC1CCCCN1CCCNC(=O)c1ccc2c(c1)N(Cc1cccc(Cl)c1)C(=O)c1ccccc1S2(=O)=O (configuration not stated),-4.8%,1.7%
Fc1ccc2nc(Nc3nc4cc5c(cc4s3)OCO5)sc2c1,?,-2.4%
COc1ccc(CCn2c(C)cc(C(=O)CSc3nnc(N)s3)c2C)cc1,?,-3.3%
CC(C)OC(=O)c1c(NC(=O)c2cccc(C(F)(F)F)c2)sc2c1CCCC2,9.2%,-0.5%
Cc1cc(S(=O)(=O)NCCc2csc(-c3cccc(F)c3)n2)ccc1F,7.5%,-10.6%
COc1cccc(-c2nccc(NCc3ccccc3)n2)c1,4.5%,-3.4%
FC(F)(F)c1ccc(Cl)c(N/N=C/c2ccc(N3CCOCC3)s2)c1,10µM*,-10.4%
CCOc1ccc(-c2nc(SCC(=O)c3ccccc3)n[nH]2)cc1,?,-4.6%
COc1ccc(C2=C(C)C(=O)N(Cc3ccc(C(=O)NCc4cccc(C)c4)cc3)S2(=O)=O)cc1,25.1µM*,-18.6%
COc1ccc(C2Nc3ccccc3C(=O)N2Cc2ccco2)cc1CN1C(=O)c2ccccc2C1=O (configuration not stated),?,-0.7%
Cc1ccc(Cl)cc1Nc1nc(-c2sc(NC(=O)c3ccccc3)nc2C)cs1,6.31µM*,3.7%
CCOC(=O)c1cnc2c(ccc3ccccc32)c1Nc1ccc(C(C)=O)cc1,1.2%,-2.6%
O=S(=O)(Nc1nc2ccccc2nc1N1CCN(c2ccccc2)CC1)c1ccc(F)cc1,31.6µM*,-3.4%
O=C(COc1ccc2oc(-c3ccccc3)cc(=O)c2c1)Nc1ccccc1,31.6µM*,-11.1%
O=[N+]([O-])c1ccccc1N/N=C/c1c[nH]c2ccccc12,1.5%,-5.1%
Cc1cccc(C(=O)NCCc2nc3ccccc3n2CCC(C)C)c1,20.4%,12.6µM*
CC(=O)N/N=C/c1cc(C)n(-c2ccc(Br)cc2)c1C,-0.4%,-3.6%
COc1ccc(NC(=O)CSc2nc(-c3ccco3)cc(C(F)(F)F)n2)c(OC)c1,-0.7%,0.7%
SMILES,Cruzain noTriton,Cruzain Triton
CCc1ccc2nc3sc(C(=O)N4CCc5ccccc54)c(N)c3cc2c1,25.1µM*,-3.0%
Cc1ccc(NC(=O)CSc2nc3c(c(=O)[nH]2)CCC3)cc1C,?,2.4%
O=C(CCSc1nc2ccccc2s1)N/N=C/c1c(O)ccc2ccccc12,12.6µM*,-1.6%
Cc1ccc(/C=N/Nc2nc3ccccc3[nH]2)s1,-23.9%,-17.4%
Cn1c(SCC(=O)c2ccc(F)cc2)nnc1-c1ccccc1Br,-9.3%,-2.1%
CCOC(=O)c1c(NC(=S)Nc2ccccc2)sc2c1CC(C)(C)SC2,12.6µM*,-4.2%
CCc1ccc(OCc2nnc(SCC(=O)Nc3cccc(C(=O)N4CCOCC4)c3)o2)cc1,?,-3.1%
Cn1cc(/C=C(\C#N)C(=O)Nc2ncc(Cc3cccc(Cl)c3)s2)c2ccccc21,7.94µM*,-6.3%
COc1ccc2c(c1)c1c(c(=O)n(-c3ccccc3)c(=O)n1CC(=O)Nc1ccc(F)cc1)n2C,6.6%,0.5%
Cc1ccc(N2C(=O)C3C(C(=O)c4ccccc4)=NN(c4ccccc4)C3C2=O)cc1 (configuration not stated),15.8µM*,-7.1%
C=C(C)Cn1c(CCCNC(=O)CC)nc2ccccc21,5.8%,-0.3%
CCOc1ccc(C(=O)Nc2cccc(-c3cc4ccccc4oc3=O)c2)cc1[N+](=O)[O-],?,1.5%
N=c1oc2ccccc2cc1-c1nc(-c2ccccc2)cs1,?,-14.5%
